Screen size: about 360,000 compounds; about 8,200 (2.3%) were called active. The entries come from a sample that favours actives as a whole. Values without a mark were called inactive. Cut-off read from the data, not from the text of the source: active = inhibition above about 27%; inactive = the rest.
What follows are molecules tested against Fructose-bisphosphate aldolase (Mycobacterium tuberculosis (strain ATCC 25618 / H37Rv)) (UniProt P9WQA3) (assay: Mtb FBA enzyme inhibitors, primary screen, biochemical, fluorescence, strain H37Rv (AID 588726;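 note: 0% = vehicle and 100% = reference inhibitor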)). Settings: purified M. tuberculosis FBA, fluorescence read-out, at 1 µM, hits give high values.
Sequence of Fructose-bisphosphate aldolase (Mycobacterium tuberculosis (strain ATCC 25618 / H37Rv)) (P9WQA3 whole entry, looked up): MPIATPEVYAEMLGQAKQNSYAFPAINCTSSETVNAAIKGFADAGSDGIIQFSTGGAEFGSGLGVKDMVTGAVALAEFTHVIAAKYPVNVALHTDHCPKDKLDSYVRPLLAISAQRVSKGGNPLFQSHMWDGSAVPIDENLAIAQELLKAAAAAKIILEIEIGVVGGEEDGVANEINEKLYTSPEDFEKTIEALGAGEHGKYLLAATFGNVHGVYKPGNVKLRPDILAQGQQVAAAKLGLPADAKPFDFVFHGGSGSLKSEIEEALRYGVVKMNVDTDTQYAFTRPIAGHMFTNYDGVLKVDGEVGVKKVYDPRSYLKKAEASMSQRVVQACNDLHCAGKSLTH
In the case of `Cc1cc(=O)n2nc(N3CCCC3C(=O)NCCCN3CC(C)CC(C)C3)sc2n1` (stereo not drawn), the inhibition is reported as 3.34%.
`O=C(Nc1cccc(Cl)c1)Nc1ccccc1NS(=O)(=O)c1cccs1` was tested, and the inhibition was -6.91%.
In the case of `O=C1CN(C(=O)COC(=O)C2CC(=O)N(Cc3ccco3)C2)c2ccccc2N1` (stereo not drawn), the inhibition is reported as 1.16%.
For `CC1CCN(C(=O)Cn2cc(C(=O)c3ccco3)c3ccccc32)CC1`, the inhibition was -0.4%.
Work on `N#C[C@]1(S(=O)(=O)c2ccccc2)C[C@@H]2ON=C(c3cccc(Br)c3)[C@@H]2C1` yielded an inhibition of 2.3%.
For `Cc1cc(C)cc(NC(=O)CCN2C(=O)c3ccccc3C2=O)c1`, the inhibition was 0.74%.
Molecule `C=CC(=O)Nc1ccc(Nc2ccnc(Nc3ccc(N4CCN(C)CC4)cc3)n2)cc1` has an inhibition of 3.07%.
`CCOC(=O)CSc1nnc(NC(=O)C2CC(=O)N(c3ccc(F)cc3)C2)s1` (stereo not drawn) gave an inhibition of -1.95%.
In the case of `Cc1nc(NNC(=O)c2ccccc2)cc(-c2ccccc2)n1`, the inhibition is reported as 1.26%.
`Cc1cccn2c(=O)c3cc(C(=O)NCC4CCCO4)c(=N)n(Cc4ccc(F)cc4)c3nc12` (stereo not drawn) was tested, and the inhibition was 186% (active).
For `Cc1cccc(NC(=O)c2sc3nc(N4CCOCC4)c4c(c3c2N)CCCC4)c1`, the inhibition was 39.1% (active).
`Clc1nc(NC2CCCC2)nc(N2CCOCC2)n1` was tested, and the inhibition was 2.59%.
In the case of `CC1(C(=O)NCC2CCOCC2)Cc2c(-c3cccc(C(N)=O)c3)ccnc2O1` (stereo not drawn), the inhibition is reported as -0.46%.
Work on `O=C(N/N=C\c1ccc(-c2ccc(Cl)c(Cl)c2)o1)C(=O)N1CCCC1` yielded an inhibition of 1.03%.
For `NS(=O)(=O)c1cc(C(=O)OCC(=O)NNC(=O)c2ccccc2)ccc1Cl`, the inhibition was -1.72%.
Molecule `Cc1ccc(C2CCN(C(=S)Nc3cccc(Cl)c3)C2)cc1` (stereo not drawn) has an inhibition of -1.23%.
With `COc1cc(OC)c(C(=O)OC(C)C(=O)Nc2cc(C(F)(F)F)ccc2Cl)cc1OC` (stereo not drawn) the inhibition was -1.34%.
Work on `O=C(COc1ccccc1Cl)Nn1cnnc1` yielded an inhibition of 0.49%.
With `CN(C)c1nc(-c2cccnc2)nc(-c2ccc(Cl)cc2)c1C#N` the inhibition was -3.84%.
`O=C(NCC(c1cccs1)N1CCOCC1)c1cc(-c2ccccn2)nc2ccccc12` (stereo not drawn) gave an inhibition of 5.77%.
With `COc1ccc(NC(=O)C2Cc3c(-c4ccc(Cl)cc4)ccnc3O2)cc1` (stereo not drawn) the inhibition was -1.52%.
With `O=C(Nc1nccs1)C1CCCN1S(=O)(=O)c1cccc2cccnc12` (stereo not drawn) the inhibition was -1.37%.
`Cc1ccc(NC(=O)Cc2nc(COC(=O)C(C)NS(=O)(=O)c3ccc(C)cc3)cs2)cc1` (stereo not drawn) was tested, and the inhibition was 3.71%.
In the case of `Cc1cc(C)c2c(c1)NP(=S)(c1ccccc1)N2` (stereo not drawn), the inhibition is reported as 34.4% (active).
`COc1ccc(-c2nc(N)sc2C2(O)C(=O)Nc3c(Br)cc(F)cc32)cc1OC` (stereo not drawn) showed an inhibition of 5.75%.
Molecule `COc1cccc(N(CC(=O)NC2CCCC2)C(=O)Cn2nnc(-c3ccc(C)o3)n2)c1` has an inhibition of 2.95%.
In the case of `Cc1c(CN2CCCCC2)c(O)n(CCO)c(=O)c1C#N`, the inhibition is reported as 2.47%.
`CCCCC(NS(=O)(=O)c1ccc(C)cc1)C(=O)Oc1ccc2c3c(c(=O)oc2c1)CCC3` (stereo not drawn) was tested, and the inhibition was 61.7% (active).

Reference: PubChem BioAssay AID588726 (The Scripps Research Institute Molecular Screening Center, 2011)
